Where “and” joins values, the source holds several entries; their conditions need not be identical. Equal entries are not always repeated. Results filed as inconclusive are left out. Calls of active or inactive are those of the source. Unless noted, the call rests on the fitted dose curve; in most records, active means well fitted curve in the direction sought with a large enough effect; inconclusive means small, poorly fitted or top-dose-only effect, or another doubt; inactive means no such curve, though single readings can be large; an effect the other way counts as inactive or inconclusive.
Columns and labels:
[1] = biological target: Tyrosine-protein kinase Yes (Homo sapiens) (UniProt P07947); experiment: qHTS for small molecule inhibitors of Yes1 kinase: Primary Screen (AID 686947); further: nearly all actives have a fitted effect of over 60% in size; further: potency means the concentration at half of the fitted maximal effect
Tyrosine-protein kinase Yes (Homo sapiens), sequence (P07947 whole entry, looked up): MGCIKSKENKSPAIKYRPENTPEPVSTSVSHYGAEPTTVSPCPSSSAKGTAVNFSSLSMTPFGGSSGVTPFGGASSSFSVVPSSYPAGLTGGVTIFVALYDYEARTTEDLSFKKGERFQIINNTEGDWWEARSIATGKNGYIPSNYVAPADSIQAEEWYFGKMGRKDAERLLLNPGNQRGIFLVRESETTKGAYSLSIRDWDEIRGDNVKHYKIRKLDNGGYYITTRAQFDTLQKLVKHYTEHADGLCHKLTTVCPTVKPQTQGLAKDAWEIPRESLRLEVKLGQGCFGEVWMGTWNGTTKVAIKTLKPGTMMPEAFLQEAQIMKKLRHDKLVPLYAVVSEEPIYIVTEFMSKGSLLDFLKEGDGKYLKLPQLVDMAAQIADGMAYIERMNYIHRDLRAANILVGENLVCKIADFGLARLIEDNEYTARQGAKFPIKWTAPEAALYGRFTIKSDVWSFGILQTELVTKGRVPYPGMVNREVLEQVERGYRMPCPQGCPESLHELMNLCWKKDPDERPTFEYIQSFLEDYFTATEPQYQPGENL
Outline: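 In this qHTS format, inhibition is expressed relative to DMSO controls with enzyme (maximum) and without enzyme (minimum). The 60 min room-temperature reaction uses 0.1 mM ATP, with ADP detected by luminescence.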

[2] = qHTS for small molecule inhibitors of Yes1 kinase: Counter Assay (AID 686950);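 further: no kinase present so only ADP-Glo detection of a fixed ADP amount is tested; luminescence from ADP-Glo reporting ADP in a fixed ATP and ADP mixture; series mostly up to about 77 µM; 0% = DMSO wells with ATP plus ADP and -100% = ATP-only wells without ADP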
Outline: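 ADP-Glo luminescence read after a 60 min room-temperature incubation of compound with an ATP/ADP mix (0.08 mM/0.02 mM) and no kinase, following a 20 min compound preincubation. Signal scaled between ATP+ADP (max) and 0.1 mM ATP-only (min) wells; Tris pH 7.5, Mg2+, DTT.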

[3] = biological target: Arylsulfatase A (Homo sapiens) (UniProt P15289); experiment: qHTS screen for enhancers of Arylsulfatase A (ASA1): LOPAC Validation Assay (AID 720538); conditions: outcome: dose series up to 57.5 µM
Arylsulfatase A (Homo sapiens), sequence (P15289 whole entry, looked up): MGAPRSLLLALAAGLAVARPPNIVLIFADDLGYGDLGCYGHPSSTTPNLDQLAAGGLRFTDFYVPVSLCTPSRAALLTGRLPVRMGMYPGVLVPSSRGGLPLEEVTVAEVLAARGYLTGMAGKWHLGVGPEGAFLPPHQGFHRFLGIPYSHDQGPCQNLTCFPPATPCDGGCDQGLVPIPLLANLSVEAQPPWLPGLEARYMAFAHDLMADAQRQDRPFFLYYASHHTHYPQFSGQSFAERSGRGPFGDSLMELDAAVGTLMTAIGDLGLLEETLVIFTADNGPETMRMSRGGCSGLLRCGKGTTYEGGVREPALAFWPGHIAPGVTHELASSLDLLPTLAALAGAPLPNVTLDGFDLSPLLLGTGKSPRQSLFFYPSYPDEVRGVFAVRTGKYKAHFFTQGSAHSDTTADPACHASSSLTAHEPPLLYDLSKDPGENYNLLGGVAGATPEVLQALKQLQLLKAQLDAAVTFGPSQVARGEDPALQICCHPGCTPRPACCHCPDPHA
Outline: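 Cell-based enhancement test: residual ASA activity in SV40-transformed I179S patient fibroblasts is measured by pNCS turnover (0.5mM final, 14h, room temperature) following 48h compound incubation; higher fluorescence indicates activation.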

[4] = qHTS for compounds that reverse cellular toxicity of Amyloid beta (A-beta) peptide in yeast: LOPAC Validation Assay (AID 720559);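 further: plate controls were DMSO for no effect and equimolar ferric chloride plus clioquinol rescue for full effect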
Outline: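 Here, A-beta-toxic yeast grow with test compounds at 30 C for 48 hr before optical density at 600 nm is recorded; data are normalized against DMSO and the FeCl3-clioquinol control.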

[5] = qHTS for Activators of Parkin Expression: LOPAC Validation Assay (NLuc Reporter) (AID 720572)
Outline: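 Compound effects on Parkin promoter activity were measured as NanoLuc luminescence after 24 h at 37 C. The neuronal reporter line also carried FLuc, which was read first. LOPAC compounds were tested at 7 concentrations, with normalization to DMSO (0%) and positive control (100%).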

[6] = biological target: T1, Hexokinase-4 (Homo sapiens) + Glucokinase regulatory protein (Homo sapiens) (UniProt P35557+Q14397); experiment: qHTS assay for inhibitors of recombinant human GCK-GKRP interaction: Diaphorase-coupled assay (AID 743205)
T1 sequence (P35557 whole entry, looked up): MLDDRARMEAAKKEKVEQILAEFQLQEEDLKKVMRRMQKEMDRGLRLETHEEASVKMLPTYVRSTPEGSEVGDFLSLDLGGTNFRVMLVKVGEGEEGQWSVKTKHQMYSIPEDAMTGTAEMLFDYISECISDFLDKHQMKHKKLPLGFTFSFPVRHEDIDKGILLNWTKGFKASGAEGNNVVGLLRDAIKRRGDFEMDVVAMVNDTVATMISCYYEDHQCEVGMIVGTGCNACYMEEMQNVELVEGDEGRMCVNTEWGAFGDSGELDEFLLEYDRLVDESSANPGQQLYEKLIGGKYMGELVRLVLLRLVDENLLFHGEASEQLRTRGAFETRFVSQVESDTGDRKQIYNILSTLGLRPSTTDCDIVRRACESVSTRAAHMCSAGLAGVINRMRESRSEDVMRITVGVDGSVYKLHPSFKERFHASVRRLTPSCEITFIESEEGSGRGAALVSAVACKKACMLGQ
T1 sequence (Q14397 whole entry, looked up): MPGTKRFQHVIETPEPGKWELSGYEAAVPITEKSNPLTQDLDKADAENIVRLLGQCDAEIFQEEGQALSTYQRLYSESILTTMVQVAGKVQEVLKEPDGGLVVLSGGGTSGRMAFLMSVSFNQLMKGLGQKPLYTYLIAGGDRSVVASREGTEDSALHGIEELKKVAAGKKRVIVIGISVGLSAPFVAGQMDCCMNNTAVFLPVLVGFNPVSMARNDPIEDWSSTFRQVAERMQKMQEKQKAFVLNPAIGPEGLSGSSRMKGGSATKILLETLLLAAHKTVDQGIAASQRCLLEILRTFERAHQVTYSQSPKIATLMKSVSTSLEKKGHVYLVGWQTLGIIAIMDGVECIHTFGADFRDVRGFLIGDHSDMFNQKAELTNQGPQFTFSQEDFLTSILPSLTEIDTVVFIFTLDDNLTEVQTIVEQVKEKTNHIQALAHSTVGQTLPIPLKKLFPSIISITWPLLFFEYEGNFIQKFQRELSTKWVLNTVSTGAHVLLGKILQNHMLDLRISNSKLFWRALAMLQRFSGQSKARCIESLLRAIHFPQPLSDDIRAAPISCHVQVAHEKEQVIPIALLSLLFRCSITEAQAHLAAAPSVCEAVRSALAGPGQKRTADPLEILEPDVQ
Outline: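 Signal derives from resorufin generated by diaphorase, linked to GCK turnover of glucose (5 mM) and ATP (0.4 mM). Enzyme complex was added after a 20-minute compound preincubation and monitored for 30 minutes.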

[7] = biological target: T1, Hexokinase-4 (Homo sapiens) + Glucokinase regulatory protein (Homo sapiens); experiment: qHTS assay for inhibitors of recombinant human GCK-GKRP interaction: ADP-Glo assay (AID 743206);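 further: plate controls were DMSO plus enzyme for no effect and no enzyme for full effect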
Outline: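 Pin-transferred compounds meet a 15 nM GST-GCK/15 nM FLAG-GKRP/2 uM S6P mix (dispense concentrations). ATP is then added to 0.4 mM final with 5 mM glucose, and the reaction runs 60 min at room temperature. ADP is quantified luminescently.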

[8] = biological target: T1, Hexokinase-4 (Homo sapiens) + Glucokinase regulatory protein (Homo sapiens); experiment: qHTS assay for inhibitors of recombinant human GCK-GKRP interaction: HTRF assay (AID 743207);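 further: 0% = DMSO with GCK present and -100% = DMSO wells lacking GCK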
Outline: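 Titration screening format: recombinant GST-GCK and FLAG-GKRP at 5 nM, S6P at 2 uM, labelled anti-tag antibodies, 60 min at RT, dual-wavelength HTRF readout.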

[9] = qHTS Assay for Identifying Gametocytocidal Compounds (AID 743244); further: potency means the concentration at half of the fitted maximal effect;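 on max response: on the % scale 0 is the no-effect control and ±100 the full control effect; actives lower the fluorescent signal which means gametocytes are killed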; conditions: P. falciparum 3D7 stage III-V gametocytes, alamarBlue, 72 h; max response: hits give low values
Outline: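 Compounds are pinned into medium, gametocytes (stage III–V, 3D7, 20,000 cells/well) added, and plates held 72 h at 37 °C in 5% CO2. AlamarBlue follows for 24 h before fluorescence reading.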

[10] = qHTS assay for small molecule disruptors of the mitochondrial membrane potential - 1 hr assay (AID 651754; calls by dose curve; further: potency means the concentration at half of the fitted maximal effect; nearly all actives have a fitted effect of over 35% in size)
Outline: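 Read-out: dye fluorescence at 490 nm ex/535 nm em (monomers) and 540 nm ex/590 nm em (aggregates) in HepG2 cells. Compound exposure 1 hr at 37C, followed by 30 min dye loading.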

[11] = qHTS assay for environmental chemicals that activate the Aryl hydrocarbon Receptor (AhR) signaling pathway (AID 651777); conditions: 1A2-DRE human hepatoma cells, luciferase, 24 h; activation: hits give high values; further: nearly all actives have a fitted effect of over 15% in size; further: potency means the concentration at half of the fitted maximal effect; on activation: % of control where 0% means no effect
Outline: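 Concentration–response screening used 1,200 1A2-DRE cells per well, 24 hr compound exposure (37 C, 5% CO2), and One-Glo luminescence as the AhR-driven CYP1A2 reporter signal.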

[12] = biological target: Nuclear receptor ROR-gamma (Homo sapiens) (UniProt P51449); experiment: qHTS assay for small molecule antagonists of the retinoid-related orphan receptor gamma (ROR-gamma) signaling pathway (AID 651802);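 further: CHO cells with doxycycline-induced ROR-gamma expression; luciferase reporter luminescence driven by ROR response element; series mostly up to about 92 µM; on the % scale 0 is the no-effect control and ±100 the full control effect; nearly all actives have a fitted effect of over 60% in size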
Nuclear receptor ROR-gamma (Homo sapiens), sequence (P51449 whole entry, looked up): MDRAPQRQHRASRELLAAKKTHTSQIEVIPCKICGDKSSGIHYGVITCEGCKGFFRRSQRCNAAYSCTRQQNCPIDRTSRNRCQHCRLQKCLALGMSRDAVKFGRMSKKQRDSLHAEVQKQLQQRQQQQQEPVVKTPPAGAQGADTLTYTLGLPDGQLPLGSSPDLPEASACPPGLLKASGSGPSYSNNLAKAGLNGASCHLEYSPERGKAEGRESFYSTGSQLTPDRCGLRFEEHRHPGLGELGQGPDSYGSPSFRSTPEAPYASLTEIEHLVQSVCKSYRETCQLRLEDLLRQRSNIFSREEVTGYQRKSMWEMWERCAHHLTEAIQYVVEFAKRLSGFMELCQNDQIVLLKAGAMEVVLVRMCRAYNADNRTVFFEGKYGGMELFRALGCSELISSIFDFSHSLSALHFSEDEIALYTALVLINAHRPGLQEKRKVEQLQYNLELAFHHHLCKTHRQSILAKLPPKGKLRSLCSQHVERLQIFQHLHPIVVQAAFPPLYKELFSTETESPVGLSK
Outline: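 Luciferase read-out: ONE-Glo luminescence after 30 min at room temperature, following 16hr doxycycline induction at 37C, 5% CO2 of CHO cells with TET-inducible ROR and RORE-LUC reporter; decreased luminescence = reduced reporter activity.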

[13] = qHTS assay for small molecule agonists of the antioxidant response element (ARE) signaling pathway measured by Nrf2-dependant transcriptional activity - cell viability counter screen (AID 720653; active means well fitted curve in the direction sought with a large enough effect in the repeat runs; an effect the other way counts as inactive or inconclusive; further: on the % scale 0 is the no-effect control and ±100 the full control effect); conditions: ARE-bla HepG2 viability, CellTiter-Glo ATP luminescence, 16 h; max response: hits give low values
Outline: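 Cytotoxicity counter screen: intracellular ATP quantified by CellTiter-Glo luminescence in the same ARE-bla HepG2 plates, after 16 h compound exposure and a 2 h beta-lactamase substrate step.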

[14] = qHTS for Activators of Parkin Expression: LOPAC Validation Assay (FLuc Reporter) (AID 720573)
Outline: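 Readout is FLuc luminescence from neuronal reporter cells (Parkin promoter, FLuc plus NLuc) after 24 h compound exposure in dose response. Values normalized to neutral DMSO and positive-control compounds.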

[15] = biological target: Peroxisome proliferator-activated receptor alpha (Homo sapiens) (UniProt Q07869); experiment: qHTS assay for small molecule agonists of the peroxisome proliferator-activated receptor alpha (PPARalpha) signaling pathway (AID 651778); conditions: PathHunter PPARalpha complementation, chemiluminescence, 6 h; max response: hits give high values; further: % of control where 0% means no effect
Peroxisome proliferator-activated receptor alpha (Homo sapiens), sequence (Q07869 whole entry, looked up): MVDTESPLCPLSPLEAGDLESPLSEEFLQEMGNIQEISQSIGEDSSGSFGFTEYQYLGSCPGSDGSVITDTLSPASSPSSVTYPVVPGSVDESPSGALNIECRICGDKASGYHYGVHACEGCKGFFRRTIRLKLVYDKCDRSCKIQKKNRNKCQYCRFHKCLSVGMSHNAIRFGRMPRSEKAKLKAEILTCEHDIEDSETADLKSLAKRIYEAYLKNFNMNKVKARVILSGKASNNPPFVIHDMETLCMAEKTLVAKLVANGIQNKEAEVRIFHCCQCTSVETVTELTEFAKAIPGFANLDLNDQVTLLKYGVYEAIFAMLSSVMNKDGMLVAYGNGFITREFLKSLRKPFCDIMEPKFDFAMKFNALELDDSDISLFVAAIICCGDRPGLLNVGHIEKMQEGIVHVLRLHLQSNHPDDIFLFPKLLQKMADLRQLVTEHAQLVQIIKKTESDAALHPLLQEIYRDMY
Outline: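 Chemiluminescence from complemented enzyme reported PPARalpha activation in cells after 6 hr of compound treatment at 37 C. The detection reagent was incubated for 60 min at room temperature, and compounds were scored as agonists.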

[16] = biological target: Tumor necrosis factor (Homo sapiens) (UniProt P01375); experiment: qHTS assay to identify small molecules that stimulate Tumor Necrosis Factor-alpha (TNF-alpha) secretion (AID 651757; active means well fitted curve in the direction sought with a large enough effect in the signal ratio; the % refers to the signal ratio; further: 0% is about no effect)
Tumor necrosis factor (Homo sapiens), sequence (P01375 whole entry, looked up): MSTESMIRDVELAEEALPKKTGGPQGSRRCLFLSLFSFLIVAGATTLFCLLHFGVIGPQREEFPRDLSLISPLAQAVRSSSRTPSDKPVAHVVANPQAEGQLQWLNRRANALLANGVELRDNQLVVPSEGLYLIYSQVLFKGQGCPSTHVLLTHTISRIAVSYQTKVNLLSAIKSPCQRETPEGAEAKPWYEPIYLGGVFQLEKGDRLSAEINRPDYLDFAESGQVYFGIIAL
Outline: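 THP-1 cells, 3000/well; compound 17 hrs, 37 C; add cryptate/XL665 anti-TNF-alpha antibody pair; 3 hr RT; TR-FRET (HTRF) read of secreted TNF-alpha. Quantitative HTS format.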

[17] = qHTS assay for small molecule antagonists of the retinoid-related orphan receptor gamma (ROR-gamma) signaling pathway - cell viability counter screen (AID 720652; active means well fitted curve in the direction sought with a large enough effect in the repeat runs; an effect the other way counts as inactive or inconclusive;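 further: CHO reporter cells with doxycycline-induced ROR-gamma expression; series mostly up to about 92 µM; compound exposure lasted 16 hr before ATP read; on the % scale 0 is the no-effect control and ±100 the full control effect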)
Outline: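 CHO RORE-LUC/TET-ROR line, 1,000 cells/well, 37 C 5% CO2 5 hr; cpd or DMSO + doxycycline induction, 16 hr. CellTiter-Glo, 30 min RT, luminescence = ATP content.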

COc1ccc2c(c[n+](C)c3c4cc5c(cc4ccc23)OCO5)c1OC
inactive: Potency [1] | outcome [2] | outcome [3] | outcome [4] | outcome [5] | outcome [6] | outcome [7] | outcome [8]
active: Potency [9] 18.7 µM

Nc1cccc2c(N)cccc12
active: Potency [10] 2.98 µM | Potency [11] 25.1 µM | Potency [9] 25.1 µM
inactive: Potency [12] | max response [13] -13.9%

Cc1ccccc1-n1c(Cn2cnc3c(N)ncnc32)nc2cccc(C)c2c1=O
inactive: Potency [1] | outcome [2] | max response [9] 15.4%

c1cc(-c2cnn3cc(-c4ccc(OCCN5CCCCC5)cc4)cnc23)ccn1
active: Potency [1] 0.0547 µM

c1ccc(CCCN2CCN(CCOC(c3ccccc3)c3ccccc3)CC2)cc1
inactive: outcome [3] | outcome [4] | outcome [5] | outcome [14] | outcome [6] | outcome [7] | outcome [8]

CC(C)[C@]12O[C@H]1[C@@H]1O[C@]13[C@]1(O[C@H]1C[C@H]1C4=C(CC[C@@]13C)C(=O)OC4)[C@@H]2O
inactive: Potency [1] | outcome [2] | max response [9] -3.04%

C[N+]1(C)C2CC(OC(=O)[C@H](CO)c3ccccc3)CC1C1OC12 (stereo partly drawn)
inactive: outcome [3]

CCCCCCCCCC(CC)c1ccc(S(=O)(=O)O)cc1 (stereo not drawn)
inactive: activation [11] -1.06% | max response [15] 1.36% | max response [13] -0.0281% and -4.65% | max response [9] -5.24% and 45.2%

CC1CC(C)C(=O)C(C(O)CC2CC(=O)NC(=O)C2)C1 (stereo not drawn)
active: Potency [9] 1.52 µM
inactive: Potency [1] | outcome [2]

Nc1c(Cl)c(Cl)c(Cl)c(Cl)c1Cl
inactive: max response [15] -0.704% | max response [13] 1.83% | max response [9] 4.37%

C/C=C(/C)C(=O)O[C@H]1C(C)=C2[C@H]([C@@H]1OC(=O)CCCCCCC)[C@@](C)(OC(C)=O)C[C@H](OC(=O)CCC)[C@@]1(O)[C@H]2OC(=O)[C@@]1(C)O
inactive: outcome [3] | outcome [4] | outcome [5] | outcome [14] | outcome [6] | outcome [7] | outcome [8]

O=C(N[C@H]1CN2CCC1CC2)c1ccc(Cl)cc1
inactive: outcome [3] | outcome [4] | outcome [5] | outcome [14] | outcome [6] | outcome [7] | outcome [8]

CCOCCOC(C)=O
inactive: outcome [16] | activation [11] -0.221% | max response [15] 0.307% | Potency [12] | Potency [17] | max response [13] 4.03% | max response [9] 4.31%

O=S(=O)(O)C(F)(F)C(F)(F)C(F)(F)C(F)(F)C(F)(F)C(F)(F)C(F)(F)C(F)(F)F
inactive: activation [11] 1.49% and 0.543% | max response [15] -0.394% and 4.02% | max response [13] 2.35% and -3.55% | max response [9] -9.5%

Oc1ccc2c3c1O[C@H]1c4[nH]c5c(c4C[C@@]4(O)[C@@H](C2)N(CC2CC2)CC[C@]314)C[C@@]1(O)[C@H]2Cc3ccc(O)c4c3[C@@]1(CCN2CC1CC1)[C@H]5O4
inactive: outcome [3] | outcome [4] | outcome [5] | outcome [6] | outcome [7] | outcome [8]

CC[C@@H](C(N)=O)N1CCCC1=O
inactive: outcome [3] | outcome [4] | outcome [5] | outcome [6] | outcome [7] | outcome [8] | max response [9] 27.6%

C[N+]1(C)C2CCC1CC(OC(=O)C(CO)c1ccccc1)C2 (stereo not drawn)
inactive: outcome [3] | outcome [4] | outcome [5] | outcome [14] | outcome [6] | outcome [7] | outcome [8] | max response [9] 23.1% and 28.3%

Cc1nccc2c1[nH]c1ccccc12
inactive: outcome [3] | outcome [4] | outcome [5] | outcome [6] | outcome [7] | outcome [8] | max response [9] 22.2%

CC(Cc1ccc(O)cc1)NCC(O)c1cc(O)cc(O)c1 (stereo not drawn)
inactive: outcome [3] | outcome [4] | outcome [5] | outcome [6] | outcome [7] | outcome [8]

CN1C2CCC1CC(OC(=O)c1cc(Cl)cc(Cl)c1)C2 (stereo not drawn)
inactive: outcome [3] | outcome [4] | outcome [5] | outcome [6] | outcome [7] | outcome [8]

C#CCOC(=O)C1=CCCN(C)C1
inactive: outcome [3] | outcome [4] | outcome [5] | outcome [6] | outcome [7] | outcome [8] | max response [9] 10.6%

O=C(Cc1ccc(Cl)c(Cl)c1)N1CCCCC1CN1CCCC1 (stereo not drawn)
inactive: outcome [3] | outcome [4] | outcome [5] | outcome [6] | outcome [7] | outcome [8] | max response [9] 17.1%
